FUS suppressor: FUS proteinopathy suppression in yeast; S. cerevisiae FUS-expressing, growth rescue, OD600, 24 h; Potency, µM (top dose mostly 76.6 µM), hits mostly activators; 0.24% of 390,000 active; AID 1347120; note: nearly all actives have a fitted effect of over 55% in size
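Yeast FUS proteinopathy model; galactose-induced FUS (2%), starting OD 0.005. Cpds in dilution series, 24hr, 30C, 99% humidity. Abs 600 nm growth. Pos ctrl CP55940 (top 92uM final); neg ctrl DMSO.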
TDP43 rescue: rescues yeast growth from TDP-43 toxicity | TDP-43 expressing yeast growth rescue, BacTiter-Glo, 24 h | Potency, µM (series often up to 46.1 µM), most hits filed as activators | 1.8% of 410,000 active | AID 652104; note: nearly all actives have a fitted effect of over 50% in size
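Yeast cells expressing TDP-43 under galactose induction are exposed to compounds for 24 hr at 30 deg C. BacTiter-Glo luminescence measures growth, so protective compounds score as activators.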
aSyn yeast inh: inhibitors of alpha-synuclein toxicity in yeast. Potency, µM (top dose mostly 46.1 µM), hits mostly activators. Yeast expressing alpha-synuclein, growth rescue, BacTiter-Glo, 24 h. 0.14% of 370,000 active; note: nearly all actives have a fitted effect of over 65% in size
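Screening used galactose-induced yeast with toxic alpha-synuclein levels, exposed to compound for 24 hr at 30 deg C. Cell growth, read with BacTiter-Glo luminescence, gave the measured signal.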
Abeta yeast res: restores growth of yeast expressing A-beta42 peptide | yeast expressing A-beta42, growth rescue, OD600, 48 h; response scale: 0% DMSO, 100% iron-clioquinol control | 0.063% of 410,000 active | Potency, µM (doses to about 46.1 µM), hits mostly activators | AID 1347071; note: nearly all actives have a fitted effect of over 55% in size
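Yeast A-beta toxicity model in growth medium with pinned compounds, 48 h at 30 C; growth read as absorbance at 600 nm. Normalized to FeCl3/clioquinol equimolar mix (positive) and DMSO (negative).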
A number is an active result; 0 = inactive; ? = inconclusive; - = no result shown; ! = a repeat was not active. Hits are enriched below; roughly 2.1% of the tested compounds scored in any of these assays. Calls come from the whole dose curve; as a rule, active = well fitted curve in the direction sought with a large enough effect; inconclusive = small, poorly fitted or top-dose-only effect, or another doubt; inactive = no such curve, though single readings can be large; an effect the other way counts as inactive or inconclusive.

SMILES	FUS suppressor	TDP43 rescue	aSyn yeast inh	Abeta yeast res
CC(C)c1ccc(OCC(=O)NNC(=S)NC(=O)c2ccco2)c(Br)c1	0	10µM	0	0
O=C(NC(=S)N1CCN(c2nc(-c3ccccc3)cs2)CC1)c1cncc(Br)c1	0	16µM	?	?
CCOC(=O)N1C(=O)C[C@](Sc2ccc(OC)cc2)(C(=O)N(C)C)[C@H]1c1ccc(OC)cc1	0	-	-	-
FC(F)(F)c1cccc(N2CCN(Cc3nnc(-c4ccc5c(c4)OCO5)o3)CC2)c1	0	?	-	0
CCc1nnc(NC(=O)c2nc(SCc3ccccc3F)ncc2Cl)s1	0	17.8µM	-	0
CCOC(=O)N1CCN(C(=O)C[C@H]2C(=O)N(CCCOC)C3=CCCC[C@@]32C(=O)OCC)CC1	0	-	-	-
O=C(CCC(=O)N1CCN(C2c3ccccc3-c3ccccc32)CC1)Nc1nnc(C(F)(F)F)s1	0	-	-	-
Cc1ccc(NC(=O)C2(NC(=O)c3cccc(N4C(=O)CSC4c4ccccc4)c3)CCCCC2)cc1 (configuration not stated)	28.2µM	0	0	0
COc1ccc(NC(=O)c2ccco2)cc1NC(=O)c1ccc(C)c(C)c1	0	15.8µM	-	0
Cc1ccc(CC(=O)Nc2nc3c(s2)CCCC3)cc1	0	16µM	0	?
COC(=O)c1sccc1NC(=O)c1ccccc1[N+](=O)[O-]	-	?	0	0
N#CCC[C@H]1CC[C@]2(CCCN(C(=O)c3ccccc3)C2)O1	0	-	-	-
CCc1ccc(C2=CC(c3cccc(C)c3)n3c(nc4ccccc43)N2)cc1 (configuration not stated)	0	13µM	-	0
C=CCOc1ccc(/C=C/C(=O)OCC(=O)NCCc2ccccc2)cc1	0	25.1µM	0	0
C#CCNC(=O)C[C@@H]1C[C@@](CCC(=O)OCC)(C(=O)OCC)C2=CCCCN2C1=O	0	-	-	-
Cc1nc2c(OCCOc3ccccc3)cccn2c1N(C)C(=O)CCC1CCCC1	0	?	0	0
C/C(=N\O)c1ccc(Cl)cc1Cl	0	0	0	0
COc1ccc(/C(N)=N/OC(=O)Cc2ccccc2OC)cc1	0	20µM	0	0
CCc1nc2ccccc2c(C(=O)OCC(=O)N(C)Cc2ccccc2)c1C	0	35µM	0	0
Cc1ccc(-c2nnc(Sc3nc4ccccc4o3)c3ccccc23)cc1	0	0	0	0
CCOC(=O)N1CCN(c2ncc3c(n2)CC(c2ccc(Cl)cc2)CC3=O)CC1 (configuration not stated)	0	12.6µM	0	0
CCCCc1ccc(NC(=O)CN(C)CC(=O)Nc2ccccc2Cl)cc1	35.5µM	0	0	?
COc1cccc(Oc2nnnn2-c2ccccc2)c1	0	12.6µM	-	0
CCCC(=O)c1cc(F)c(N2CCN(C(=O)OCC)CC2)cc1C	0	16µM	0	0
O=[N+]([O-])c1ccc(O/N=[N+](\[O-])N2CCN(c3ccccc3)CC2)c([N+](=O)[O-])c1	-	-	0	-
SMILES	FUS suppressor	TDP43 rescue	aSyn yeast inh	Abeta yeast res
Nc1nc(=S)[nH]c(N)c1N	-	-	0	-
N#Cc1c(N)[nH]c2ccc(Sc3ccccc3)cc12	-	22.4µM	0	0
O=C(Nc1nc2c(s1)CCCC2)c1ccc2ncsc2c1	0	13µM	0	0
C/C(=N\Nc1ccc(C(=O)O)cc1)c1ccc(Br)cc1	0	10µM	0	0
Cc1ccc2c(c1)CCCN2C(=O)c1ccoc1C	5.6µM	0	0	0
CCCN(CCC)C(=O)CSc1c2c(nc3ccc(Cl)cc13)CCCC2	0	20µM	-	0
COc1ccc(CN2C(=O)[C@]3(NCCc4c3[nH]c3ccc(OC)cc43)c3cc(F)ccc32)cc1	0	-	-	-
Nc1ccc(N2CCN(c3ncc(C(F)(F)F)cc3Cl)CC2)c(C(F)(F)F)c1	0	20µM	0	0
CC(=O)Nc1ccc(-c2ccnc3c2CC(C)(C(=O)Nc2ccc(Cl)c(C(F)(F)F)c2)O3)cc1 (configuration not stated)	?	35.5µM	0	0
COc1ccccc1C(=O)NC1CCCCN(Cc2cccc(F)c2)C1=O (configuration not stated)	0	-	-	-
